target: GEMIN6; test: pooled miR-30 sensor sort-seq; sequence = guide strand; conditions: shRNA

Sequence	sensor-assay potency score (higher = more potent)
TTATACTCATTCTTCTCACTGG	0.394
TTGTAAATGTAATCTTGCCATT	-1.2
ATAATCTCATTAGAGCTGCTGC	-0.457
AATAAGATCCTGAACACGCGAC	-0.339
TAAAATATAGTCTTTTTCTATC	-1.26
TTCAATAAGATCCTGAACACGC	0.147

target: GFPT2; test: as above; conditions: shRNA

Sequence	sensor-assay potency score (higher = more potent)
TTCGTGATTATTCCCATCGATC	-1.22
TTTAAAACTAACTCTAGTGTTG	-0.242
TTGACTTCGTGATTATTCCCAT	-0.191
TTTCTTGACCAGCTGAATGTGT	-0.609
ATCACTAGCAAGTTCAACCATC	-0.789
TTTGTAGTGAAATTCGGTCTTC	0.0421
TTCTCCAGAGTGCACGTCCTGT	-0.972
TAGTATTGAAAACTGATTCTGG	0.341
TTGACCAGCTGAATGTGTCTTT	0.14
TTGGTTTCAAAATTCACCCGAC	0.408
TTGTCTTTTAAAACTAACTCTA	-0.437
TTTGTAAAGTTCTTCATCGAGA	-0.0624

Reference: the OligoGym collection
